Measurements reported in the supplement of paper PMC12636033.
± gives the standard deviation of the averaged measurements. In all, about 33,000 sequences were measured (“E-score (rank enrichment, -0.5 to 0.5)”: median about -0.0075, highest 2% from about 0.23 on). Shown is part of a subset that was picked to be rich in the highest values.

Each sequence was assayed on WT Max(13-93) synthetic (M65Nle) (assay: PBM 8-mer E-score (E-score (rank enrichment, -0.5 to 0.5)); higher = stronger preferential binding).
Experimental: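 Protein binding microarray (universal PBM chip covering all 10-mers in fixed probe flanks) with chemically synthesized human Max(13-93) bHLH-LZ analogs (not full-length Max) bearing noncanonical residues (hArg, Tha, Aib, Nle at 65) and aromatic Cys staples. Read-out per 8-mer (and its reverse complement): E-score (rank-based enrichment, -0.5 to 0.5) and Z-score of median probe intensity.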

Sequence | PBM 8-mer E-score
CTGTTGCA | 0.0892 ± 0.013
CACGTGGG | 0.4865 ± 0.00015
ATGGGCTA | 0.0445 ± 0.068
AACATGCA | 0.202 ± 0.039
CCATTGGG | -0.154 ± 0.1
CATGTATA | 0.24379 ± 0.00015
CCTAATAA | 0.166 ± 0.01
CGCGCAAG | -0.09 ± 0.021
AAACACAC | 0.132 ± 0.011
GATACAGC | 0.0628 ± 0.015
TGCTACCA | 0.081 ± 0.0046
GATATACA | 0.08271 ± 0.00014
ACCATGCC | 0.00171 ± 0.051
TCCATTAA | 0.0431 ± 0.0063
AATGCTTA | 0.194 ± 0.036
GCACGTGA | 0.4391 ± 0.0016
CGTGTCAA | 0.0498 ± 0.015
CGTGGTAA | 0.246 ± 0.1
ACAGCATG | 0.305 ± 0.01
CGTATTCC | -0.096 ± 0.036
CTGGACAA | -0.0424 ± 0.18
CTTTAAAC | 0.143 ± 0.0068
TAACTATA | 0.259 ± 0.13
ACTCGGTG | -0.111 ± 0.026

Sequence | PBM 8-mer E-score
ACGTGCCG | 0.206 ± 0.029
AATCCAAC | 0.0162 ± 0.14
AGATTGGG | 0.0796 ± 0.049
GATGTGCA | 0.052 ± 0.059
CGTGCTAC | 0.2 ± 0.061
AACAAGTA | 0.0942 ± 0.0044
GATATTAA | 0.029 ± 0.025
GATGTGCC | -0.0199 ± 0.084
AATAAAAG | 0.206 ± 0.037
ATTTAATA | 0.23 ± 0.013
ATGTCCAC | 0.113 ± 0.011
CAACAACA | 0.237 ± 0.027
ATAACGTC | 0.136 ± 0.042
GACATGGC | 0.073 ± 0.098
TTACACAA | 0.00996 ± 0.084
CAGTATTC | 0.0983 ± 0.017
ATATTATC | 0.138 ± 0.011
ACATATGG | 0.155 ± 0.071
ACAAAATG | 0.3408 ± 0.0015
GGAGGGTA | 0.0987 ± 0.018
ACCTCTAT | -0.0733 ± 0.13
AATAATGA | 0.259 ± 0.073
AATAGAGT | 0.0159 ± 0.021
CAGCGGGA | -0.165 ± 0.016

Sequence | PBM 8-mer E-score
GACTATAA | 0.13 ± 0.0092
CGACCGTA | -0.107 ± 0.19
GATCTCGA | -0.159 ± 0.022
ACGCGCGT | 0.246 ± 0.012
ATATGTTG | 0.0792 ± 0.065
GTCTCACA | 0.0533 ± 0.04
ATCCTTTC | 0.0595 ± 0.17
ACCAGACA | -0.0218 ± 0.036
CGTCCCGA | -0.209 ± 0.12
ACAAAAAT | 0.111 ± 0.084
AGTGTTCC | -0.151 ± 0.007
CATGCAGG | 0.0755 ± 0.026
CACGACCC | -0.0381 ± 0.027
CAAACACA | 0.2434 ± 0.00028
GATAACAA | 0.0563 ± 0.033
AACACATT | 0.13 ± 0.017
CATAATGA | 0.172 ± 0.059
CATCATTC | -0.011 ± 0.044
ATATAGTA | 0.228 ± 0.029
ATCATGAA | 0.0859 ± 0.037
TGTTATAA | 0.255 ± 0.026
CCGTGCAA | -0.0752 ± 0.025
CCTACAAC | 0.126 ± 0.041
AAAGACAA | 0.2 ± 0.078
